PubChem BioAssay (EPA / NIEHS)
Results filed as inconclusive are left out. Activity calls are given as the source filed them. How the source made its calls: active means hit-call score of the fitted dose curve at least 0.9, where 1 is the maximum; inconclusive means response in the unintended direction; inactive means score below 0.9.

Read-out: xenobiotic metabolism (CYP2C9), CYP2C9 (gene 1559)
Assay: CLD_CYP2C9_6hr: CellzDirect (CLD) Gene Expression Assay for xenobiotic metabolism (CYP2C9) at 6 hours (AID 2283664)
Procedure: CLD_6hr is a cell-based, multiplexed-readout assay that uses hepatocyte, a human liver primary cell, with measurements taken at 6 hours after chemical dosing in a 96-well plate.CLD_CYP2C9_6hr is one of 16 assay component(s) measured or calculated from the CLD_6hr assay. It is designed to make measurements of mRNA induction, a form of inducible reporter, as detected with chemiluminescence signals by Quantitative Nuclease Protection Assay (qNPA) technology.Data from the assay component CLD_CYP2C9_6hr was analyzed at the endpoint, CLD_CYP2C9_6hr, in the positive analysis fitting direction relative to DMSO as the negative control and baseline of activity. Using a type of inducible reporter, gain-of-signal activity can be used to understand changes in the reporter gene as they relate to the gene CYP2C9. Furthermore, this assay endpoint can be referred to as a primary readout. To generalize the intended target to other relatable targets, this assay endpoint is annotated to the cyp intended target family, where subfamily is xenobiotic metabolism.
Human hepatocyte cultures were treated daily for two consecutive days with fresh dosing solutions containing appropriate concentrations of the 320 ToxCast chemicals (chemical identities were blinded to CellzDirect and other ToxCast collaborators), vehicle control (0.2% DMSO), and positive control inducers as summarized in Table 1. Due to the large number of treatment groups and chemicals examined, the ToxCast chemicals were divided into two groups (spanning two independent cultures of hepatocytes from separate donor preparations (Hu778: ToxCast plates 1 and 2; Hu776: ToxCast plates 3 and 4). Each preparation of human hepatocyte cultures was treated with respective vehicle control, medium only control, set of six positive controls/reference chemicals for the five hepatic receptor pathways, and a subset of eight of the ToxCast chemicals (indoxacarb, pyrithiobac-sodium, norflurazon, cyhalofop-butyl, methomyl, thiram, acetochlor, and propiconazole). These replicate data, coupled with internal replicates designed within the blinded ToxCast chemical library, provided additional data to evaluate interindividual differences between hepatocyte preparations and their potential impact on chemical profiles.Cell morphology and integrity were evaluated using phase-contrast microscopy as an indicator of hepatocyte cell health (Tyson & Green, 1987). Cultures for each treatment group (i.e., media, vehicle [0.2% DMSO], positive control inducers [multiple concentrations], and the ToxCast chemicals [multiple concentrations]) were observed and cell morphology was assessed relative to vehicle control cultures at each harvest time point (0, 6, 24, or 48 h). […] Images were evaluated at the conclusion of the study to assess changes in cell integrity and account for the effects of chemical exposure on uncharacteristic changes in concentration-dependent gene expression profiles. The results from these determinations of apparent cytotoxicity were annotated (yes/no) alongside the corresponding qNPA data for reference.At the conclusion of each treatment period, hepatocyte cultures (96-well) were washed with 1 volume of HBSS, lysed by addition of 25 ul ArrayPlate lysis buffer (HTG, Tucson, AZ), and 70 ul/well of Denaturation Oil, denatured by incubation at 95C for 10 min, and frozen at approximately -70C until analysis by nuclease protection assay (qNPA) (Roberts et al., 2007). For qNPA analysis, cell lysates were thawed at 50C for approximately 30 min, qNPA probes were added, and samples were incubated at 95C for 10 min to begin the detection process by denaturing the target RNA, dissociating the duplexes and secondary structure hybridization. At the conclusion of the hybridization period, S1 nuclease reagent was added to each sample to digest all nonprotected nucleotides at 50C for 60-90 min. […]

| Structure (SMILES) | outcome |
| --- | --- |
| O=C(O)COc1nc(Cl)c(Cl)cc1Cl | inactive |
| CCOC(=O)C(Cl)Cc1cc(-n2nc(C)n(C(F)F)c2=O)c(F)cc1Cl (centres undefined) | inactive |
| COc1nc(NC(C)C)nc(NC(C)C)n1 | inactive |
| CCNc1nc(Cl)nc(NCC)n1 | inactive |
| OC(c1ccc(Cl)cc1)(c1cncnc1)c1ccccc1Cl (centres undefined) | inactive |
| CNC(=S)S | inactive |
| COc1nc(C)nc(NC(=O)NS(=O)(=O)c2ccccc2Cl)n1 | inactive |
| CCCN(CCC)c1c([N+](=O)[O-])cc(S(N)(=O)=O)cc1[N+](=O)[O-] | inactive |
| C=CCC1=C(C)C(OC(=O)C2C(C=C(C)C)C2(C)C)CC1=O (centres undefined) | inactive |
| COC(=O)C=C(C)OP(=O)(OC)OC | inactive |
| Oc1ccccc1-c1ccccc1 | inactive |
| CCCCC(CC)COC(=O)c1ccccc1C(=O)OCC(CC)CCCC (centres undefined) | inactive |
| CCCCOC(=O)c1ccccc1C(=O)OCCCC | inactive |
| COC(=O)N(OC)c1ccccc1COc1ccn(-c2ccc(Cl)cc2)n1 | inactive |
| CNC(=O)ON=CC(C)(C)SC | inactive |
| C#CCOS(=O)OC1CCCCC1Oc1ccc(C(C)(C)C)cc1 (centres undefined) | inactive |
| COc1cnc(OC)n2nc(NS(=O)(=O)c3c(OCC(F)F)cccc3C(F)(F)F)nc12 | inactive |
| Cc1cc(Cl)ccc1OCC(=O)O | inactive |
| COC(=O)c1ccccc1C(=O)OC | inactive |
| COP(=S)(OC)Oc1nc(Cl)c(Cl)cc1Cl | inactive |
| CC(C)C1(C)N=C(c2nc3ccccc3cc2C(=O)O)NC1=O (centres undefined) | inactive |
| COc1nc(C)nc(NC(=O)NS(=O)(=O)c2ccccc2CCC(F)(F)F)n1 | inactive |
| O=C(O)c1nc(Cl)ccc1Cl | inactive |
| Fc1ccc(Oc2ccnc3cc(Cl)cc(Cl)c23)cc1 | inactive |
